Assay outcomes as filed in PubChem BioAssay.
Gli-Sufu antag – Gli-Sufu pathway antagonists, primary screen, luciferase luminescence, Sufu-KO-LIGHT cells, uHTS; 340,000 compounds, 0.74% hits; Sufu-KO-LIGHT fibroblasts, Gli luciferase reporter luminescence; inhibition, % at 5 µM;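 active = inhibition above about 55%, limit read from the data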;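 also: 0% = DMSO-treated cells and 100% = wells with medium but no cells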
Cardio protect – cardioprotection against H2O2-induced cell death, primary screen, uHTS, H9c2 cells, ATPLite luminescence. H9c2 cardiomyocytes, H2O2 injury protection, 2 h. protection from H2O2 cell death, % at 20 µM. 360,000 compounds, 0.63% hits;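 active = compounds giving at least 50% protection of heart cells from peroxide-induced death in the single-dose screen, raw or plate-pattern-corrected value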;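 also: 0% = DMSO wells with peroxide and 100% = DMSO wells without peroxide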
NR2F2 inh – NR2F2 transcriptional activity inhibitors, primary screen, cell-based, luciferase reporter, HEK293T, luminescence; COUP transcription factor 2 (Homo sapiens), P24468; HEK293T NGFI-A luciferase reporter; inhibition, % at 8.6 µM; 370,000 compounds, 0.7% hits; AID 686940, 2013;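 active = inhibition above a per-plate cutoff, mean inhibition of test wells between control levels plus 3 SD, cut at about 38% in these data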;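 also: cells cotransfected with COUP-TFII expression vector driving the NGFI-A reporter; 0% = median of COUP-TF2 test wells and 100% = reporter-only cells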
Target sequence (P24468 whole entry, looked up): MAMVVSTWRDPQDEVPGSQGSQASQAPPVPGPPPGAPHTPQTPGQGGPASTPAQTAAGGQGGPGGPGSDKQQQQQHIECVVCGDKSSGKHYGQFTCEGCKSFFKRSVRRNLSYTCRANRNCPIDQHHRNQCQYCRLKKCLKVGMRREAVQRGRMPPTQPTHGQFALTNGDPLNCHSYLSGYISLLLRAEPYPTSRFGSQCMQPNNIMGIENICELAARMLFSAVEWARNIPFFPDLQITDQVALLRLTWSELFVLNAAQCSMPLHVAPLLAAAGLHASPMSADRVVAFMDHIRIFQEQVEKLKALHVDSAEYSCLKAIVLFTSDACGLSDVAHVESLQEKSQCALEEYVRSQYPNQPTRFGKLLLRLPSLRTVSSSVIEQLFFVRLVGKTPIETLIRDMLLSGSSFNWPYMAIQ
697 NFkB inh – inhibitors of PMA/ionomycin-induced NF-kB reporter, 697 cells, primary screen, B-cell NF-kB inhibitor project, cell-based, luminescence, uHTS; 330,000 compounds, 0.33% hits; AID 435022, 2010; inhibition, % at 4 µM; 697 B-cell NF-kB luciferase reporter, 16 h; in the data active = inhibition above about 35%
Jurkat NFkB inh – inhibitors of induced NF-kB luciferase reporter, primary screen, TCR NF-kB activation inhibitor project, cell-based, luminescence, uHTS; Jurkat, PMA/ionomycin-induced NF-kB luciferase reporter; inhibition, % at 4 µM; 330,000 compounds, 0.53% hits; in the data active = inhibition above about 50%
TAG inh – inhibitors of triacylglycerol accumulation, primary screen, cell-based, uHTS, fluorescence, H9c2; H9c2 cells, Nile Red lipid (TAG) fluorescence; cells loaded with 200 µM oleic acid; inhibition, % at 12.5 µM; AID 651582, 2012; 230,000 compounds, 0.66% hits;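 active = pattern-corrected inhibition of lipid staining of at least 50% with the nuclear-stain viability signal not falling by more than 50%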;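 also: 0% = DMSO wells and 100% = triacsin C control wells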
Gal4-VP16 ctr – Gal4-VP16 luciferase reporter inhibitors, counter-screen for COUP-TFII antagonist project, cell-based, luminescence, HEK293; shares compounds with NR2F2 inh; inhibition, % at 8.5 µM; 2,500 compounds, 25% hits; AID 687007, 2013; in the data active = inhibition above about 13%
COUP-TFII conf – NR2F2 transcriptional activity inhibitors, confirmation, cell-based, luciferase reporter, HEK293, triplicate; HEK293 NGFI-A luciferase reporter, luminescence; AID 687008, 2013; shares compounds with NR2F2 inh; 2,500 compounds, 45% hits; inhibition, % at 8.5 µM;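 active = mean inhibition over three repeats above a set limit taken from the earlier primary screen, cut at about 38% in these data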;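 also: 100% = cells given the luciferase reporter alone without the COUP-TF2 vector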
Starred values were filed as active, the others as inactive; nt = no result given. Only some compounds are listed: those with a hit (about 2.6% of all), similar ones and a draw of the others.

SMILES | Gli-Sufu antag | Cardio protect | NR2F2 inh | 697 NFkB inh | Jurkat NFkB inh | TAG inh | Gal4-VP16 ctr | COUP-TFII conf
O=C(Nc1ccc(Cl)c(Cl)c1)c1cccc(S(=O)(=O)NCc2cccnc2)c1 | 16 | -25 | 53* | -8 | 12 | nt | 0 | 30
CCCCCCCCN1C(=O)[C@@H](CC(=O)NCCCOCCCC)C[C@@]2(C(=O)OC)C1=C[C@H](C(C)C)O[C@@H]2C1CC1 | nt | nt | -32 | nt | nt | nt | nt | nt
Cc1ccc(NC(=O)C2CC3CCC2C3)cc1 (stereo not drawn) | nt | nt | -8 | nt | nt | nt | nt | nt
CN(CCNC(=O)c1cc2c(=O)n(C)c3ccccc3c2n1C)Cc1ccccc1 | 2 | 18 | -4 | -2 | -11 | 3 | nt | nt
CN(C)S(=O)(=O)N1CCC(Oc2cccc(C(=O)NCCC3=CCCCC3)c2)CC1 | 8 | -7 | 56* | -100 | -12 | -6 | -8 | 17
COCCn1c(C)cc(C(=O)CSc2cc(C)c3ccc(OC)cc3n2)c1C | -3 | -1 | 7 | 4 | 6 | 9 | nt | nt
COC(=O)[C@]12C[C@H](CC(=O)NCc3cccs3)C(=O)N(CCC3=CCCCC3)C1=C[C@H](COCc1ccccc1)O[C@@H]2C | nt | nt | 12 | nt | nt | nt | nt | nt
CCOc1ccc(CN2CCN(S(=O)(=O)c3ccc(NC(C)=O)cc3)CC2)cc1 | 13 | -9 | 48* | -9 | 33 | 6 | -4 | 12
CCc1ccc(Nc2n[n+](-c3ccccc3)c(-c3c(Cl)cccc3Cl)s2)cc1 | 7 | -11 | 66* | -4 | 26 | nt | 16* | 30
CCOC(=O)[C@]12CCCCC/C=C\1N(Cc1ccc(OC)cc1)C(=O)[C@H]2CC(=O)NCc1cccc(C(F)(F)F)c1 | nt | nt | 10 | nt | nt | nt | nt | nt
CC[n+]1c(/C=C2\Sc3ccccc3N2C)ccc2cccc(C)c21 | 87* | -22 | 80* | nt | nt | -3 | 14* | 78*
CC(C)(C)c1cccc(N/C(=C\C(=O)c2ccccc2)c2ccccc2)c1 | nt | nt | -23 | nt | nt | nt | nt | nt
COc1ccc(NC(=O)c2cc(-c3cc(Cl)ccc3C)n[nH]2)cn1 | nt | -10 | 0 | nt | nt | 4 | nt | nt
CC(=O)N1CCc2cc(S(=O)(=O)NCCC3=CCCCC3)ccc21 | 41 | -20 | 47* | -23 | 25 | -36 | 5 | 36
O=C(CS(=O)(=O)c1ccccc1)CS(=O)(=O)c1ccccc1 | nt | nt | 9 | nt | nt | nt | nt | nt
Cc1ccc(NC(=O)c2cc(S(=O)(=O)NCCC3=CCCCC3)ccc2F)cc1F | 21 | -15 | 40* | -44 | 20 | 3 | 2 | 40*
Cc1cc(NC(=O)CN2CCOCC2)n(-c2nc3ccccc3s2)n1 | 5 | nt | -19 | 23 | 5 | nt | nt | nt
Cc1[nH]nc2ncc(C(=O)c3ccccc3O)cc12 | -11 | -4 | 38* | -4 | 19 | -5 | 15* | 32
COc1ccc(NC(=O)c2ccc(Cl)c(S(=O)(=O)N3CCc4ccccc4C3)c2)cn1 | -2 | -14 | 68* | -22 | 13 | nt | -3 | 18
CN(C)C(=O)c1ccc(NC(=O)c2cccc(S(=O)(=O)N3CCCc4ccccc43)c2)cc1 | 12 | -1 | 39* | -4 | 21 | -17 | -6 | 0
O=C(O)c1cccc(CSc2nnc(-c3ccc(Cl)cc3)o2)c1 | 11 | -2 | 40* | -5 | 4 | nt | 37* | 9
COc1ccc(-c2cc(C(=O)Nc3cccc(O)c3)no2)cc1 | -87 | -16 | 50* | 11 | -33 | nt | -7 | 8
COc1ccc(C)cc1NCc1cc(=O)oc2cc(-c3ccccc3)c(O)cc12 | -1 | 7 | -23 | -17 | -7 | 8 | nt | nt
C#CCN(Cc1ccco1)C(=O)c1nnc2c3cc(OC)ccc3n(S(=O)(=O)c3ccc(OC)cc3)c2n1 | nt | nt | 9 | nt | nt | nt | nt | nt
